Measured values published in PubChem BioAssay (Tox21).
Results filed as inconclusive are left out. Active and inactive are the calls of the source. Unless noted, the call rests on the fitted dose curve; in most records, active means well fitted curve in the direction sought with a large enough effect in the repeat runs; inconclusive means weak or mixed curves; inactive means no such curve, though single readings can be large; an effect the other way counts as inactive or inconclusive.

Legend:
[1] = qHTS assay to identify small molecule agonists of the hypoxia (HIF-1) signaling pathway - cell viability counter screen (AID 1224844; calls by dose curve; further: nearly all actives have a fitted effect of over 50% in size; further: potency means the concentration at half of the fitted maximal effect)
In short: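 Luminescent ATP content (CellTiter-Glo, 30 min, room temperature) served as the viability measure in HRE-bla ME-180 cells exposed to compounds for 17 hrs in low-serum medium (0.5% dialyzed FBS).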

[2] = qHTS assay to identify small molecule agonists of H2AX (AID 1224845; active means well fitted activation curve with a large enough effect in the signal ratio in the repeat runs, not every such curve was filed as active; the % refers to the signal ratio)
In short: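 Phospho-H2AX Ser139 measured by HTRF (ex 320 nm; em 665 and 620 nm) after 24 hr antibody incubation. Compounds, 15 concentrations, 0.76% DMSO, were applied to CHO-K1 cells for 3hr at 37C before lysis.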

[3] = qHTS assay to identify small molecule agonists of H2AX - cell viability counter screen (AID 1224847; calls by dose curve;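 further: wild-type CHO-K1 cells; top concentration of the series differs between compounds; nearly all actives have a fitted effect of over 30% in size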)
In short: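 After overnight plating of 1000 CHO-K1 cells per well, a 15-concentration compound series was applied for 3 hr at 37C. Luminescence from CellTiter-Glo, read following 30 min at room temperature, reflected cell viability.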

[4] = qHTS RealTime-Glo MT Cell Viability Assay in HepG2 cells - 24 hour (AID 1224867); further: nearly all actives have a fitted effect of over 50% in size
In short: (§1)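 Real-time, nonlytic viability: 600 HepG2 cells/well mixed with NanoLuc enzyme plus prosubstrate; 5 h settle, compound (DMSO) added by pintool; luminescence monitored over 40 h at 37 C.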

[5] = A CellTox Green Cytotoxicity Assay to monitor cytotoxicity in HEK293 cells - 0 hour (AID 1224869); further: nearly all actives have a fitted effect of over 50% in size
In short: (§2)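 Each value comes from one timepoint of a single continuous run in which HEK293 cells with CellTox Green were exposed to compound for up to 40 h at 37 C, dye fluorescence rising with cell death.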

[6] = qHTS RealTime-Glo MT Cell Viability Assay in HepG2 cells - 40 hour (AID 1224870); further: nearly all actives have a fitted effect of over 50% in size
In short: (§3)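 Real-time viability: cells seeded at 600 per well together with NanoLuc and cell-permeant prosubstrate, compounds added after 5 h incubation. Luminescence tracked at 0, 8, 16, 24, 32 and 40 h of exposure.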

[7] = A CellTox Green Cytotoxicity Assay to monitor cytotoxicity in HEK293 cells - 40 hour (AID 1224871); further: nearly all actives have a fitted effect of over 45% in size; further: potency means the concentration at half of the fitted maximal effect
In short: as §2

[8] = qHTS RealTime-Glo MT Cell Viability Assay in HepG2 cells - 8 hour (AID 1224873); further: nearly all actives have a fitted effect of over 55% in size
In short: as §3

[9] = A CellTox Green Cytotoxicity Assay to monitor cytotoxicity in HEK293 cells - 24 hour (AID 1224875); further: nearly all actives have a fitted effect of over 45% in size; further: potency means the concentration at half of the fitted maximal effect
In short: as §2

[10] = A CellTox Green Cytotoxicity Assay to monitor cytotoxicity in HepG2 cells - 16 hour (AID 1224876); further: nearly all actives have a fitted effect of over 45% in size; further: potency means the concentration at half of the fitted maximal effect
In short: (§4)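 Continuous culture of HepG2 cells with a membrane-impermeant DNA dye; rising fluorescence marks dead cells. Compound exposure lasted up to 40 h at 37 C, with reads every 8 h from 0 h.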

[11] = qHTS RealTime-Glo MT Cell Viability Assay in HepG2 cells - 32 hour (AID 1224877); further: nearly all actives have a fitted effect of over 55% in size
In short: as §1

[12] = A CellTox Green Cytotoxicity Assay to monitor cytotoxicity in HepG2 cells - 24 hour (AID 1224878); further: nearly all actives have a fitted effect of over 45% in size; further: potency means the concentration at half of the fitted maximal effect
In short: as §4

[13] = A CellTox Green Cytotoxicity Assay to monitor cytotoxicity in HepG2 cells - 40 hour (AID 1224879); further: nearly all actives have a fitted effect of over 40% in size; further: potency means the concentration at half of the fitted maximal effect
In short: as §4

[14] = qHTS RealTime-Glo MT Cell Viability Assay in HEK293 cells - 32 hour (AID 1224868); further: nearly all actives have a fitted effect of over 50% in size; further: potency means the concentration at half of the fitted maximal effect
In short: (§5)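 Cells + reagent dispensed (600 cells/well, HEK293) → 5 h at 37 C/5% CO2 → 23 nL compound in DMSO pinned → 40 h at 37 C → luminescence read at 0, 8, 16, 24, 32, 40 h.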

[15] = qHTS RealTime-Glo MT Cell Viability Assay in HEK293 cells - 16 hour (AID 1224872); further: nearly all actives have a fitted effect of over 50% in size; further: potency means the concentration at half of the fitted maximal effect
In short: as §5

[16] = qHTS RealTime-Glo MT Cell Viability Assay in HEK293 cells - 0 hour (AID 1224880)
In short: (§6)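 qHTS format; HEK293 cells with NanoLuc/prosubstrate reagent, 37 C/5% CO2 for 5 h pre-dosing; compounds 23 nL in DMSO; luminescence at each time point reflects viable cells.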

[17] = qHTS RealTime-Glo MT Cell Viability Assay in HEK293 cells - 40 hour (AID 1224874); settings: RealTime-Glo luminescence; max response: stronger effect = lower value; further: nearly all actives have a fitted effect of over 50% in size; further: potency means the concentration at half of the fitted maximal effect
In short: as §6

[18] = qHTS assay to identify small molecule agonists of the estrogen related receptor (ERR) signaling pathway from Tox21 library (AID 1224849; calls by dose curve; further: nearly all actives have a fitted effect of over 15% in size); settings: ERR reporter cell line, ONE-Glo luciferase, 18 h; at 92.4 µM (top of the series) unless noted
In short: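 We plated ERR reporter cells, waited 6 h, added compounds in DMSO by pin tool and incubated them 18 h at 37 C. ONE-Glo was then added and luminescence read after 30 min.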

[19] = qHTS assay to identify small molecule agonists of the hypoxia (HIF-1) signaling pathway (AID 1224846; active means well fitted activation curve with a large enough effect in the signal ratio in the repeat runs, not every such curve was filed as active; the % refers to the signal ratio)
In short: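 Measured by blue/green FRET after loading CCF4-AM: beta-lactamase expressed from a hypoxia response element in ME-180 cells. Test agents were delivered in DMSO and left 17 hrs; cells had been plated 5 hrs earlier in low-serum (0.5% dialyzed FBS) medium.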

[20] = qHTS assay to identify small molecule antagonists of the estrogen related receptor (ERR) signaling pathway from Tox21 library (AID 1224848); further: nearly all actives have a fitted effect of over 50% in size
In short: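 Antagonist-mode screen of the Tox21 10K library in an NTP-provided ERR reporter cell line; 18 h compound exposure at 37 C, luminescence measured with ONE-Glo.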
On the % scale 0 is the no-effect control and ±100 the full control effect.

Cc1c(-c2ccccc2)oc2c(C(=O)OCCN3CCCCC3)cccc2c1=O
inactive: Potency [1] | Potency [2] | Potency [3] | Potency [4] | Potency [5] | Potency [6] | Potency [7] | outcome [8] | Potency [9] | Potency [10] | Potency [11] | Potency [12] | Potency [13]

CC(C)NCC(O)COc1ccc(CCOCC2CC2)cc1 (centres undefined)
inactive: Potency [1] | Potency [2] | Potency [3] | Potency [4] | Potency [14] | Potency [5] | Potency [6] | Potency [7] | Potency [15] | outcome [8] | Potency [9] | Potency [11] | Potency [12] | Potency [13] | outcome [16]

CC(C)NC[C@@H](O)COc1cccc2ccccc12
inactive: Potency [1] | Potency [2] | Potency [3] | Potency [4] | Potency [14] | Potency [5] | Potency [6] | Potency [7] | Potency [15] | outcome [8] | max response [17] -27.3% | Potency [9] | Potency [10] | Potency [11] | Potency [12] | Potency [13] | outcome [16]

CCCCCCCCCCCCOCCOS(=O)(=O)O
active: Potency [1] 43.6 µM | Potency [7] 24.5 µM | Potency [9] 24.5 µM | Potency [10] 49 µM | Potency [12] 49 µM | Potency [13] 54.9 µM
inactive: Potency [2] | Potency [3] | activity change, positive = activation [18] -29.3% | Potency [4] | Potency [6] | Potency [15] | outcome [8] | Potency [11] | outcome [16]

C=CCCCCCCCCO
inactive: Potency [1] | Potency [2] | outcome [19] | Potency [4] | Potency [14] | Potency [5] | Potency [6] | Potency [15] | outcome [8] | max response [17] -15.3% | Potency [10] | Potency [11]

COc1cc(N)c(Cl)cc1C(=O)NC1CCN(Cc2ccccc2)CC1
active: Potency [14] 19 µM | Potency [15] 19 µM | Potency [17] 19 µM
inactive: Potency [1] | Potency [2] | Potency [3] | Potency [5] | Potency [6] | Potency [7] | outcome [8] | Potency [9] | Potency [10] | Potency [11] | Potency [12] | Potency [13]

O=C1N(c2ccccc2)c2ccccc2C1(Cc1ccncc1)Cc1ccncc1
inactive: Potency [1] | Potency [2] | Potency [3] | Potency [20] | activity change, positive = activation [18] 5.08% [at 42.5 µM] | Potency [4] | Potency [14] | Potency [5] | Potency [6] | Potency [7] | Potency [15] | outcome [8] | max response [17] 5.52% | Potency [9] | Potency [10] | Potency [11] | Potency [12] | Potency [13]

CO[C@@]1(NC(=O)CSCC#N)C(=O)N2C(C(=O)O)=C(CSc3nnnn3C)CS[C@@H]21
inactive: Potency [1] | Potency [2] | Potency [3] | Potency [14] | Potency [6] | Potency [7] | Potency [15] | outcome [8] | max response [17] 7.28% | Potency [9] | Potency [11] | Potency [12] | Potency [13] | outcome [16]

O=C1CCCCCCCCCCC(=O)OCCO1
inactive: Potency [1] | Potency [2] | outcome [19] | Potency [4] | Potency [14] | Potency [5] | Potency [6] | outcome [8] | max response [17] -13.7% | Potency [10] | Potency [11] | outcome [16]
active: Potency [12] 21.9 µM | Potency [13] 24.5 µM

CN(C)CC[C@@H](c1ccc(Cl)cc1)c1ccccn1
inactive: Potency [1] | Potency [2] | Potency [3] | Potency [4] | Potency [14] | Potency [5] | Potency [6] | Potency [7] | Potency [15] | outcome [8] | max response [17] -0.584% | Potency [9] | Potency [10] | Potency [11] | Potency [12] | Potency [13] | outcome [16]

Cc1nnc(SCC2=C(C(=O)O)N3C(=O)[C@@H](NC(=O)Cn4cnnn4)[C@H]3SC2)s1
inactive: Potency [1] | Potency [2] | Potency [3] | Potency [4] | Potency [14] | Potency [5] | Potency [6] | Potency [7] | Potency [15] | outcome [8] | Potency [9] | Potency [10] | Potency [11] | Potency [12] | Potency [13] | outcome [16]

CCN(CCCc1ccccc1)CCCc1ccccc1
inactive: Potency [1] | Potency [2] | Potency [3] | Potency [20] | Potency [4] | Potency [6] | Potency [7] | outcome [8] | Potency [9] | Potency [10] | Potency [11] | Potency [12] | outcome [16]

CN1C(=O)CC(c2ccccc2)C1=O (centres undefined)
inactive: Potency [1] | Potency [2] | Potency [3] | Potency [4] | Potency [14] | Potency [5] | Potency [6] | Potency [7] | Potency [15] | outcome [8] | max response [17] 11.9% | Potency [9] | Potency [10] | Potency [12] | Potency [13] | outcome [16]

CCCNC(C)C(=O)Nc1c(C)csc1C(=O)OC (centres undefined)
inactive: Potency [1] | Potency [2] | Potency [3] | Potency [20] | Potency [4] | Potency [14] | Potency [5] | Potency [6] | Potency [7] | Potency [15] | outcome [8] | max response [17] -5.59% | Potency [9] | Potency [11] | Potency [12] | outcome [16]

CNCCC(Oc1ccccc1OC)c1ccccc1 (centres undefined)
inactive: Potency [1] | Potency [2] | Potency [3] | Potency [20] | activity change, positive = activation [18] -5.63% [at 42.5 µM] | Potency [14] | Potency [5] | Potency [6] | Potency [7] | Potency [15] | outcome [8] | max response [17] -21.1% | Potency [9] | Potency [10] | Potency [11] | Potency [12] | Potency [13] | outcome [16]
